This test has as its system RARb:RXRa (NR concentration 270 nM, RXRa partner concentration 90 nM). In words: PBM binding z-score (relative to random genomic background probes); higher = stronger binding; sequences stand for … in GC…GCGATTGACAGCGTAGAATGAAGG
A digest of the protocol:
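Binding z-scores take random background probes as their reference. They come from custom Agilent 4×180K protein-binding microarrays incubated 1 h with ligand-free nuclear receptor dimers, with antibodies against each partner (one per run) detecting binding. Scanned fluorescence was regression-normalized.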
Consider CGTCCAAGGTCAAAGGTCGGTGAAGAGATGACGG, for which the PBM binding z-score is 5.68.
For the sequence GCTGCTAGGTCAGATTGGTCAGCTAACGGGTACG, the PBM binding z-score was found to be 3.27.
To TCTAGTAGATCAACAGGAGGTTAAGAAAGATCGA belongs 0.445; to ACTATTAGTTGACTTAGGCCAACCGATACGACGC, 0.896.
To TATACAGGGTCATAGGCCAGAGTACGAATGTCGA belongs 4.25.
Then GCTCGGATGACAAGGTCAGAGCTTTGTCCGTAGA, with 2.61.
The sequence CGTCCAAGGTCAATGCTAGGTCGGTGAAAGCATT registered a PBM binding z-score of 4.95.
Then TCTATTAGTTGACTAGGGCAACCGAAACAGCGGA, with 0.994.
Then TTGCCAAGGTGAAGGTCGTTGATCCCTCTGTAGA, with 2.08; and TCTCGGAGGACACGATGGTCAGAGCTTTCCAGAG, with 1.51.
Then TCTATTAGTTGATTAGGGCAACTGAAACAGCGGA, with 0.768; and TCTTGTAGATGAAAGGTTAAGAAAGCCGAAGCCT, with 1.73; and TCAGACATGTGAAGGTAACTCAGGTACGCAGTCG, with 0.199.
In the case of ATATGTAGGTTAATGGTCATTCAGGTTGGTTCGC, the PBM binding z-score amounted to 1.45.
Regarding ACTATTAGTTGAGACAAGGGCAACCGATAGGTTG, the PBM binding z-score worked out at 1.17.
Sequence GCTGCTAGGTCCACTGATGGTCAGCTAAAGCTCG displayed a PBM binding z-score of 0.403.
To TTACCAAGGTGAAGGTCCTTGATCCCTCTGTAGA belongs 1.75; to CAAACTAGGTCACGAAAGGTCAATGTCGAATGAC, 5.86.

These data come from the supplement of paper PMC6555819.
